# Sampled rows, rich in hits. Any-hit rate of the full collection: about 13%.
# USP8 inh: inhibitors of human USP8 deubiquitinase. purified USP8, Ub-rhodamine cleavage fluorescence, 30 min. 4.2% of 47,000 active. inhibition, % at 20 µM. Ubiquitin carboxyl-terminal hydrolase 8 (Homo sapiens), P40818. AID 1645853, 2021
# OTUD3 inh: inhibitors of human OTUD3 deubiquitinase. OTU domain-containing protein 3 (Homo sapiens), Q5T2D3. purified OTUD3, Ub-rhodamine fluorescence, 2 h. inhibition, % at 25 µM. 0.7% of 47,000 active. AID 1645858, 2021
# Target sequence (Q5T2D3 whole entry, looked up, the tested form may be a part): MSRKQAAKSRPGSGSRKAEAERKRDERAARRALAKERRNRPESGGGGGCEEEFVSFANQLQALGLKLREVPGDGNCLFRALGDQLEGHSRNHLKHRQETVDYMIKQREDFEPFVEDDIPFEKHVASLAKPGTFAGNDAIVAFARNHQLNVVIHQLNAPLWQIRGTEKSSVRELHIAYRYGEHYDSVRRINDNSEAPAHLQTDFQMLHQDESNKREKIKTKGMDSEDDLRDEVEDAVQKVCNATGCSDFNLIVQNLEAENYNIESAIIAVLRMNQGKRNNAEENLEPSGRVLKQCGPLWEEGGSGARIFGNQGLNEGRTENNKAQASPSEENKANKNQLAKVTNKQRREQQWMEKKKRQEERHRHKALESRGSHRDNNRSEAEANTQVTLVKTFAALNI
# USP17 block: inhibitors of human USP17 deubiquitinase; Ubiquitin carboxyl-terminal hydrolase 17-like protein 5 (Homo sapiens), A8MUK1; purified USP17, Ub-rhodamine cleavage fluorescence, 3 h; inhibition, % at 50 µM; 6.5% of 47,000 active
# USP28 block: inhibitors of human USP28 deubiquitinase; purified USP28, Ub-rhodamine cleavage fluorescence, 30 min; inhibition, % at 25 µM; 3% of 47,000 active; AID 1645857, 2021
# USP30 inh: inhibitors of human USP30 deubiquitinase. inhibition, % at 25 µM. AID 1645860, 2021. Ubiquitin carboxyl-terminal hydrolase 30 (Homo sapiens), Q70CQ3. 5.3% of 47,000 active. purified USP30, Ub-rhodamine cleavage fluorescence
# Numbers stand for hits; - = inactive; . = no result shown. No stated cut-off is given here; in the data, active means inhibition above about 30%; inactive means the rest.
SMILES,USP8 inh,OTUD3 inh,USP17 block,USP28 block,USP30 inh
Cc1cc2occ(CC(=O)N3CCCCC3c3nnc(-c4cnccn4)o3)c2cc1C (configuration not stated),30.2,-,-,-,-
CCc1ccccc1NC(=O)CC[C@@H]1NC(=O)N(Cc2ccc(OC)cc2)C1=O,-,-,-,-,-
CC(C)c1c(O)ccc2c1CCC1[C@@](C)(C=O)CCC[C@]21C (some centres not stated),-,-,35,-,-
Cc1cc(C)nc(-n2ncc(C#N)c2NC(=O)c2ccc(Br)cc2)n1,44,-,-,-,-
N#Cc1ccc(CC(C(=O)Nc2ccc3c(c2)OCO3)C(=O)c2ccccc2)cc1 (configuration not stated),-,-,-,-,35
CC(C)Oc1ccc(S(=O)(=O)N2CCOCC2)cc1NCC(=O)Nc1ccc(C(C)(C)C)cc1,-,-,-,-,33.2
O=C(Cn1cnc2c(cnn2CCO)c1=O)NCc1ccc(F)cc1,-,-,-,-,-
O=C(c1cccs1)[C@H]1C(/C=C/c2ccccc2)=NO[C@]12C(=O)Nc1ccccc12,-,-,-,-,-
CC1CCc2[nH]nc(C(=O)N3CCN(C(C)C)CC3)c2C1 (configuration not stated),-,-,-,-,-
Cc1ccc(C(C)C)c(OCc2nc3ccccc3n2CC(C)C)c1,-,-,-,-,-
CCOc1ccc2ccccc2c1C(=O)N1CC(=O)Nc2ccc(C)cc2C1c1ccc(F)cc1 (configuration not stated),-,-,-,-,43
COC(=O)c1ccc(N2CCN(C(C)=O)CC2)c(NC(=O)COc2ccc([N+](=O)[O-])cc2)c1,79.7,-,-,-,-
Cc1cccc(C(=O)OCC(=O)Nc2ccc(N3CCOCC3)cc2)c1O,-,-,31.6,-,-
COCCNC(=O)c1ccn(-c2ccc3ccc(-c4cnn(C)c4)cn23)n1,-,-,-,-,-
Cc1ccc(C(=O)NCCc2nc(-c3ccc4c(c3)OCO4)n[nH]2)cc1F,31.9,-,46.6,-,68.8
CCc1ccccc1NC(=O)Cn1c(=O)c2cccnc2n(-c2ccccc2)c1=O,-,-,-,-,-
O=C(c1ccc(N2CCSc3ncccc32)s1)N1CCCCCC1,-,-,-,-,-
Cc1[nH]c2ccc(C(=O)N3CCC(O)(CN4CCCC4)C3)cc2c1C (configuration not stated),-,-,-,-,-
COc1ccc2c(c1)C/C(=C/c1ccc(OC)cc1OC)CC2=O,-,-,-,-,-
O=C(/C=C/c1ccc(Br)cc1)Nc1cnc2ccccc2c1,49.5,-,-,-,-
Cc1cc(=O)n(CC(=O)N2CCCCC2)c2c1c(C)nn2-c1ccccc1,-,-,-,-,-
COC(=O)c1ccc(Cn2cnc3ccc(Br)cc3c2=O)o1,-,-,-,80,-
CC(C)NC(=O)c1ccc(-c2ccc(N3CCCCC3)nc2)cc1,-,-,-,-,-
COc1ccc(S(=O)(=O)N(CC(=O)NCc2ccc3c(c2)OCO3)c2ccc(F)cc2)cc1OC,-,-,34,-,38
COc1ccc(NC(=O)c2cccc(C#N)c2)cc1S(=O)(=O)Nc1ccccc1Cl,-,-,-,-,-
SMILES,USP8 inh,OTUD3 inh,USP17 block,USP28 block,USP30 inh
Cc1cc2nc(C)c(C/C=C/c3ccccc3)c(C)n2n1,-,-,-,-,-
Cc1ccc(C(C)C(=O)N2CCc3nc4ccccc4c(=O)n3CC2)cc1 (configuration not stated),-,-,-,-,30
O=C(Cn1c(-c2nc(-c3cccc(F)c3)no2)cccc1=O)NCc1ccco1,87.3,-,39.7,-,-
Clc1ccc(Cc2nnc(-c3cccnc3)o2)cc1,-,-,-,31.1,-
Cc1cc(C)n(-c2nc(-c3ccc(F)cc3)cc(C(F)(F)F)n2)n1,-,-,-,-,-
Cc1noc(C2CN(C(=O)c3cc(-c4ccc(F)cc4)nn3C)C2)n1,-,-,-,-,-
O=C(Nc1nc2c(s1)CCC2)C1CCN(S(=O)(=O)c2ccc3c(c2)CCCC3)CC1,36,-,-,50,-
O=C(CCCc1nnc2c(=O)n(-c3cccc(F)c3)ccn12)Nc1ccccc1,47,-,38,-,-
COc1ccc(-c2cc(-c3nnc(CSc4nnc(C)n4-c4ccccc4)o3)c3ccccc3n2)cc1OC,-,-,36,-,-
Cc1cccc(CNC(=O)C2CCCN(S(=O)(=O)Cc3ccccc3Cl)C2)c1 (configuration not stated),-,-,-,-,39
Cc1cc(C(=O)Nc2nnc(CSc3ccccc3)o2)no1,-,-,-,-,-
CC(C)=CCC/C(C)=C/CC/C(C)=C/Cc1c(C)[nH]c2ccccc2c1=O,-,-,-,-,-
Cc1sc(NC(=O)CN2CCCCCC2)nc1-c1ccc2c(c1)CCN2C(=O)C1CCCCC1,-,-,.,-,-
COc1ccc(C2CC(=O)Nc3c2sc(C(=O)O)c3-c2ccc(C)cc2)cc1 (configuration not stated),-,-,-,-,-
O=C(Nc1ccc(SCc2nnc(-c3ccccc3)o2)cc1)C1CC1,-,-,-,61,-
O=C(Nc1cnn(-c2ncc(N3CCCC3)cn2)c1)c1cccnc1,-,-,-,.,.
COc1ccccc1N1CCN(C(=O)c2nnn(-c3ccc(Br)cc3)n2)CC1,-,-,-,-,-
Cc1c(-c2nnc(-c3ccccc3Cl)o2)nnn1-c1ccccc1,-,-,-,34.8,80.8
COc1cc([C@@H]2c3c(C)nn(C)c3NC(=O)[C@H]2NC(=O)c2ccc(Cl)cc2)cc2c1OCCO2,-,-,-,-,-
Cc1ccn2cc(-c3ccc(NC(=O)C(C)Oc4ccccc4)cc3)nc2n1 (configuration not stated),40,-,-,-,-
O=C(Cn1ncc2c(N3CCCCC3)ncnc21)NCc1ccc2c(c1)OCO2,-,-,55,-,55
Cc1c(-c2nnc(-c3ccccn3)o2)nnn1-c1ccc(C(C)C)cc1,-,-,-,-,-
O=S(=O)(Nc1ccc2[nH]ncc2c1)c1ccc2c(c1)CCCC2,-,-,-,-,-
CCOC(=O)N1CCN(C(=O)CSc2nc3c(cnn3-c3ccc(Cl)cc3)c(=O)[nH]2)CC1,-,-,-,-,-
O=C(CS(=O)(=O)c1ccc(F)cc1)Nc1ccc(-c2nc3ccccc3s2)c(O)c1,-,-,37,-,-
SMILES,USP8 inh,OTUD3 inh,USP17 block,USP28 block,USP30 inh
Cc1cccnc1Nc1ccc(C2CN(Cc3cnc(C(C)C)nc3)CCO2)nc1 (configuration not stated),-,-,-,-,-
O=C(Nc1ccccc1C(=O)N1CCCC1)c1ccc(CN2CCc3ccccc3C2)cc1,40,-,-,-,-
Cn1c(=O)c(C2CCCCC2O)nc2c(OCc3ccccc3)nc(N)nc21 (configuration not stated),-,-,41.7,-,-
Cc1sc(NC(=O)CN2CCc3ccccc3C2)nc1-c1ccc2c(c1)CCN2C(=O)C(C)C,47,-,-,-,-
CSc1cccc(C(=O)Nc2sc3c(c2C(N)=O)CCC(C)C3)c1 (configuration not stated),-,-,-,-,-
Fc1cccc(-c2nnc3sc(-c4ccco4)nn23)c1,43.2,-,-,-,-

# Compound activity deposited in PubChem BioAssay by Buhrlage Lab, Dana-Farber Cancer Institute and Novartis Institutes for BioMedical Research (Cambridge, Mass).
